From PubChem BioAssay (NCI)
The panel holds about 79,000 compounds, 15% with a hit somewhere; the sample as a whole holds those more often. The source made the active and inactive calls. Rule as the data show it: active = growth inhibition above about 70%; inactive = the rest.

Key:
[1] = NCI Yeast Anticancer Drug Screen. Data for the rad52 strain (AID 147);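 also: 0% = growth of vehicle-treated control cultures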; settings: S. cerevisiae rad52 mutant growth inhibition, stronger effect = higher value
Method in brief: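 Genetically altered yeast (DNA damage repair defect) treated with compound; inhibition calculated relative to vehicle.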

[2] = NCI Yeast Anticancer Drug Screen. Data for the wt1 strain (AID 149);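 also: 0% = growth of vehicle-treated wt1 cultures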; settings: S. cerevisiae wt1 strain (SPY 50644) growth inhibition, stronger effect = higher value
Method in brief: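 Compounds are added to wt1 yeast cultures. Growth is then measured. Inhibition is expressed relative to vehicle-treated controls.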

[3] = NCI Yeast Anticancer Drug Screen. Data for the rad50EPP+ strain (AID 151);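 also: 0% = growth of vehicle-treated control cultures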; settings: S. cerevisiae rad50 mutant strain, stronger effect = higher value
Method in brief: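 Strain rad50EPP+; compound exposure; % growth inhibition vs vehicle.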

[4] = NCI Yeast Anticancer Drug Screen. Data for the mgt1 strain (AID 153); settings: S. cerevisiae mgt1 mutant growth inhibition, stronger effect = higher value
Method in brief: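 Read-out: yeast growth inhibition vs vehicle control. Strain mgt1, drawn from a panel altered in DNA damage repair or cell cycle control.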

[5] = NCI Yeast Anticancer Drug Screen. Data for the rad50 strain (AID 155);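 also: 0% = growth of vehicle-only cultures of the same strain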; settings: S. cerevisiae rad50 strain growth inhibition, stronger effect = higher value
Method in brief: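 Inhibition values express reduced yeast growth in compound-treated cultures relative to vehicle-treated controls.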

[6] = NCI Yeast Anticancer Drug Screen. Data for the mec2-1 strain (AID 157); settings: S. cerevisiae mec2-1 strain, stronger effect = higher value
Method in brief: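 Cells of the genetically defined mec2-1 yeast strain are incubated with test compound. Inhibition of growth is calculated against vehicle-treated controls.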

[7] = NCI Yeast Anticancer Drug Screen. Data for the rad14 strain (AID 159);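 also: 0% = growth of vehicle-treated control cultures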; settings: S. cerevisiae rad14 strain growth inhibition, stronger effect = higher value
Method in brief: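 A mutant yeast strain defective in DNA damage repair is treated with compound; inhibition of its growth is scored against untreated, vehicle-exposed cultures.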

[8] = NCI Yeast Anticancer Drug Screen. Data for the sgs1 mgt1 strain (AID 161);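 also: 0% = growth of cultures given vehicle only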; settings: S. cerevisiae sgs1 mgt1 strain, stronger effect = higher value
Method in brief: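 Inhibition of yeast growth, normalised to vehicle-treated controls, is reported for a strain bearing genetic alterations in DNA damage repair.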

[9] = NCI Yeast Anticancer Drug Screen. Data for the CLN2oe strain (AID 163);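 also: 0% = growth of vehicle-only control cultures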; settings: S. cerevisiae CLN2oe strain, stronger effect = higher value
Method in brief: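 Strain altered in cell-cycle control, incubated with compound; growth compared to solvent-treated controls.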

[10] = NCI Yeast Anticancer Drug Screen. Data for the cln2 rad14 strain (AID 165);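 also: 0% = growth equal to vehicle treated cultures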; settings: S. cerevisiae cln2 rad14 strain, stronger effect = higher value
Method in brief: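 The screen exposed genetically defined yeast (cln2 rad14) to test compounds and scored growth inhibition relative to vehicle-treated controls.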

[11] = NCI Yeast Anticancer Drug Screen. Data for the bub3 strain (AID 167); settings: S. cerevisiae bub3 mutant strain, stronger effect = higher value
Method in brief: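 Steps: expose the mutant yeast strain to compound; grow alongside vehicle-treated cultures; measure growth; express inhibition against the vehicle cultures.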

[12] = NCI Yeast Anticancer Drug Screen. Data for the wt2 strain (AID 169);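 also: 0% = growth of vehicle-treated yeast cultures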; settings: S. cerevisiae wt2 strain growth inhibition, stronger effect = higher value
Method in brief: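 Steps: yeast strain treated with compound; growth recorded; inhibition calculated relative to cultures given vehicle alone.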

[13] = NCI Yeast Anticancer Drug Screen. Data for the mlh1 strain (AID 171);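 also: 0% = growth of vehicle-treated control cultures of the same strain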; settings: S. cerevisiae mlh1 strain growth inhibition, stronger effect = higher value
Method in brief: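 Yeast screen: mutant strain plus compound, growth scored against vehicle control wells.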

[14] = NCI Yeast Anticancer Drug Screen. Data for the sgs1 strain (AID 173);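 also: 0% = growth of vehicle-only control cultures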; settings: S. cerevisiae sgs1 mutant, stronger effect = higher value
Method in brief: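 Inhibition of yeast growth served as the measure. The mutant strain was treated with each compound, and growth was normalised to cultures receiving vehicle alone.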

[15] = NCI Yeast Anticancer Drug Screen. Data for the mlh1 rad18 strain (AID 175); settings: S. cerevisiae mlh1 rad18 strain growth inhibition, stronger effect = higher value
Method in brief: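 Compound-treated yeast growth, normalised to vehicle controls. Strain bears defined DNA repair mutations.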

[16] = NCI Yeast Anticancer Drug Screen. Data for the rad18 strain (AID 177); settings: S. cerevisiae rad18 mutant growth inhibition, stronger effect = higher value
Method in brief: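 Inhibition values reflect reduced yeast growth compared with vehicle-treated controls, using a strain engineered with a DNA damage repair defect.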

[17] = at 5.0 µM (retest, dose inferred, filed as 0.5)
[18] = at 50.0 µM (retest, dose inferred, filed as 5.0)

Measured: growth inhibition

S=c1[nH]nc(Nc2ccc(Cl)cc2)s1
inactive: [1]; at 1.2 µM -6% | [1]; at 3.7 µM -9% | [1]; at 11.0 µM 1% | [2]; at 1.2 µM 1% | [2]; at 3.7 µM 4% | [2]; at 11.0 µM 6% | [2]; at 33.0 µM 36% | [3]; at 1.2 µM -2% | [3]; at 3.7 µM -10% | [3]; at 11.0 µM 13% | [3]; at 33.0 µM 27% | [3]; at 100.0 µM 23% | [4]; at 1.2 µM -1% | [4]; at 3.7 µM -7% | [4]; at 11.0 µM -2% | [4]; at 33.0 µM -8% | [4]; at 100.0 µM 19% | [5]; at 1.2 µM -7% | [5]; at 3.7 µM -13% | [5]; [17] -150% | [5]; at 11.0 µM -10% | [5]; at 33.0 µM -17% | [5]; [18] 32% | [5]; at 100.0 µM 42% | [6]; at 1.2 µM -1% | [6]; at 3.7 µM -1% | [6]; [17] -49% | [6]; at 11.0 µM -6% | [6]; at 33.0 µM 3% | [7]; at 1.2 µM -3% | [7]; at 3.7 µM 1% | [7]; at 11.0 µM 0% | [7]; at 33.0 µM 46% | [8]; [17] -61% | [9]; at 1.2 µM -7% | [9]; at 3.7 µM -7% | [9]; at 11.0 µM -13% | [9]; at 33.0 µM -11% | [10]; [17] -55% | [11]; at 1.2 µM -3% | [11]; at 3.7 µM -1% | [11]; [17] -67% | [11]; at 11.0 µM -7% | [11]; at 33.0 µM -10% | [11]; [18] 38% | [11]; at 100.0 µM 9% | [12]; at 1.2 µM 1% | [12]; at 3.7 µM 9% | [12]; at 11.0 µM 8% | [13]; at 1.2 µM -7% | [13]; at 3.7 µM -2% | [13]; at 11.0 µM -4% | [13]; at 33.0 µM 8% | [13]; at 100.0 µM 61% | [14]; at 1.2 µM -14% | [14]; at 3.7 µM -7% | [14]; at 11.0 µM 2% | [14]; at 33.0 µM 37% | [15]; [17] -149% | [15]; [18] 19% | [16]; at 1.2 µM -3% | [16]; at 3.7 µM 2% | [16]; at 11.0 µM -4% | [16]; at 33.0 µM 38%
active: [1]; at 33.0 µM 70% | [1]; at 100.0 µM 96% | [2]; at 100.0 µM 89% | [5]; at 50.0 µM 92.8% | [6]; [18] 93% | [6]; at 50.0 µM 91.8% | [6]; at 100.0 µM 91% | [7]; at 100.0 µM 96% | [8]; [18] 86% | [8]; at 50.0 µM 89% | [9]; at 100.0 µM 73% | [10]; [18] 83% | [10]; at 50.0 µM 90.5% | [11]; at 50.0 µM 88.8% | [12]; at 33.0 µM 82% | [12]; at 100.0 µM 98% | [14]; at 100.0 µM 91% | [15]; at 50.0 µM 92.6% | [16]; at 100.0 µM 94%

CN(C)c1nc2sc3c(c2c(=O)o1)CCCC3
active: [11]; [18] 92% | [11]; at 50.0 µM 75.2% | [15]; [18] 90%
inactive: [1]; at 1.2 µM 2% | [1]; at 3.7 µM 5% | [1]; at 11.0 µM 6% | [1]; at 33.0 µM 26% | [1]; at 100.0 µM 36% | [2]; at 1.2 µM -5% | [2]; at 3.7 µM -4% | [2]; at 11.0 µM -4% | [2]; at 33.0 µM 8% | [2]; at 100.0 µM 32% | [3]; at 1.2 µM 13% | [3]; at 3.7 µM 14% | [3]; at 11.0 µM 21% | [3]; at 33.0 µM 23% | [3]; at 100.0 µM 22% | [4]; at 1.2 µM -5% | [4]; at 3.7 µM -7% | [4]; at 11.0 µM 0% | [4]; at 33.0 µM 16% | [4]; at 100.0 µM 31% | [5]; at 1.2 µM 3% | [5]; at 3.7 µM 6% | [5]; [17] -4% | [5]; at 11.0 µM -13% | [5]; at 33.0 µM 29% | [5]; [18] 43% | [5]; at 50.0 µM 68.9% | [5]; at 100.0 µM 45% | [6]; at 1.2 µM 1% | [6]; at 3.7 µM -1% | [6]; [17] -4% | [6]; at 11.0 µM 0% | [6]; at 33.0 µM 26% | [6]; [18] 29% | [6]; at 50.0 µM 27.9% | [6]; at 100.0 µM 39% | [7]; at 1.2 µM 1% | [7]; at 3.7 µM -3% | [7]; at 11.0 µM 3% | [7]; at 33.0 µM 27% | [7]; at 100.0 µM 45% | [8]; [17] -7% | [8]; [18] 19% | [8]; at 50.0 µM 54.3% | [9]; at 1.2 µM 1% | [9]; at 3.7 µM -1% | [9]; at 11.0 µM -2% | [9]; at 33.0 µM 26% | [9]; at 100.0 µM 40% | [10]; [17] 26% | [10]; [18] 13% | [10]; at 50.0 µM -6.65% | [11]; at 1.2 µM 27% | [11]; at 3.7 µM 39% | [11]; [17] 39% | [11]; at 11.0 µM 44% | [11]; at 33.0 µM 55% | [11]; at 100.0 µM 69% | [12]; at 1.2 µM -1% | [12]; at 3.7 µM 0% | [12]; at 11.0 µM 1% | [12]; at 33.0 µM 26% | [12]; at 100.0 µM 35% | [13]; at 1.2 µM -3% | [13]; at 3.7 µM -4% | [13]; at 11.0 µM -2% | [13]; at 33.0 µM 26% | [13]; at 100.0 µM 31% | [14]; at 1.2 µM -3% | [14]; at 3.7 µM -4% | [14]; at 11.0 µM -1% | [14]; at 33.0 µM 19% | [14]; at 100.0 µM 36% | [15]; [17] -9% | [15]; at 50.0 µM 50.6% | [16]; at 1.2 µM 0% | [16]; at 3.7 µM 1% | [16]; at 11.0 µM 3% | [16]; at 33.0 µM 18% | [16]; at 100.0 µM 48%
